Source: PubChem (several laboratories)
ROMK mod – ROMK potassium channel modulators, primary screen, cell-based, thallium flux, MLSMR library; hit rate 2% among 130,000; B-score at 10 µM; Tet-inducible ROMK, thallium flux fluorescence; actives lie on both sides;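 active = signal ratio slope over the read window, or its plate-corrected B-score, at least 3 SD from the plate mean, either direction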;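 note: B-score of the F/F0 ratio slope over 7 to 12 s after thallium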
Target sequence (P48048 whole entry, looked up): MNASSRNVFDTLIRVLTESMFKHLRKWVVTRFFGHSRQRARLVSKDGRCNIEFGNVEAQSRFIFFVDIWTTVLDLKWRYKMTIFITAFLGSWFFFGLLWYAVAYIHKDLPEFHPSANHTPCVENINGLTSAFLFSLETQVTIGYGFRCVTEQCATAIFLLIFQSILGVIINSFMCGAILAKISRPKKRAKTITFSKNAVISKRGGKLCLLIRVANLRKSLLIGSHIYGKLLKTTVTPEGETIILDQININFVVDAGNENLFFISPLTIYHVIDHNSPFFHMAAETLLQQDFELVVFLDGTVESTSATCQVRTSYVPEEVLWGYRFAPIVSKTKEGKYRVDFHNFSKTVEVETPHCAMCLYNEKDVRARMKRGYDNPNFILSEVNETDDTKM
Calpain2 inh – inhibitors of pig calpain II, primary screen, biochemical, fluorogenic peptide substrate, 1536-well | purified calpain II, 30 min | inhibition, % at 16 µM | hit rate 0.37% among 220,000 | AID 1236, 2008;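 active = inhibition above about 50%, limit read from the data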
L major viab – Leishmania major promastigote growth inhibition, primary screen. Leishmania major promastigotes, resazurin fluorescence viability. inhibition, % at 10 µM. hit rate 9% among 200,000. AID 1063, 2008; in the data active = inhibition above about 50%;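 note: promastigotes grown with compound for 44 hours at 28 °C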
Cl transport mod – KCC2 cotransporter modulators, thallium flux, primary screen, cell-based, HEK293 KCC2, FluoZin-2 fluorescence, MLSMR. B-score of Tl+ flux slope (higher = more flux/activation; lower = inhibition) at 10 µM. KCC2 cells, thallium flux FluoZin-2 fluorescence. hit rate 2.2% among 190,000. Solute carrier family 12 member 5 (Homo sapiens), Q9H2X9;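 active = thallium flux slope and its plate-corrected score both differing from the plate sample mean at a set confidence after two filtering rounds, in either direction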;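 note: slope of fluorescence scaled to starting intensity during 10 to 20 s after thallium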
WT yeast gro inh – growth inhibition of WT strain, primary screen, mitochondrial fusion inhibitor project, WT and mutant strains, chemical genetic; mitochondrial fusion phenotypic screen; hit rate 2.1% among 190,000; inhibition, % at 10 µM; AID 1362, 2008; in the data active = inhibition above about 58%; tested in S. cerevisiae
Hits are given with their value. Hits are enriched below; roughly 12% of the tested compounds scored in any of these assays.

COc1ccc(Nc2nc(-c3cccs3)nc3ccccc23)c(OC)c1 was read as ROMK mod inactive, Calpain2 inh inactive, L major viab inactive, Cl transport mod inactive and WT yeast gro inh inactive.
CC(C)(C)n1ncc(Oc2ccc(Oc3cnn(C(C)(C)C)c(=O)c3Cl)cc2)c(Cl)c1=O was read as ROMK mod inactive, L major viab inactive and Cl transport mod inactive.
For Cc1c(O)c2c3c(cccc3c1O)C(=O)N(c1ccccc1)C2=O the results were Calpain2 inh inactive, L major viab inactive, Cl transport mod inactive and WT yeast gro inh inactive.
Cc1ccsc1C(=O)NCCC(c1ccccc1)c1ccccc1 was read as Calpain2 inh inactive, L major viab inactive, Cl transport mod inactive and WT yeast gro inh 67.1.
CCN(CC)S(=O)(=O)c1ccc(N2CCCC2)c(NS(=O)(=O)c2ccc([N+](=O)[O-])cc2)c1 was read as Calpain2 inh inactive, L major viab inactive, Cl transport mod inactive and WT yeast gro inh inactive.
COC(=O)N1CC(=O)N(OC)C1c1ccc(Cl)cc1Cl (stereo not given) was read as Calpain2 inh inactive, L major viab inactive, Cl transport mod inactive and WT yeast gro inh inactive.
`Cc1ccc(NC(=O)Nc2ccc(C(=O)N3CCOCC3)cc2)cc1` gave ROMK mod inactive, Calpain2 inh inactive, L major viab inactive and WT yeast gro inh inactive.
CC(COc1ccccc1)N1CCC(CO)(Cc2ccccc2)CC1 (stereo not given) was read as ROMK mod inactive, Calpain2 inh inactive, L major viab 60, Cl transport mod inactive and WT yeast gro inh inactive.
Screening CCn1c2c(c(=N)c3c1CCC3)CCCC2 returned Calpain2 inh inactive and Cl transport mod inactive.
N#C/C(=N\Nc1ccc(Cl)cc1)C(=O)c1ccccc1 was read as ROMK mod 2.8, Calpain2 inh inactive, L major viab inactive and Cl transport mod -3.5.
Cc1cc(=O)oc2cc(OCc3ccc(C(=O)OCC(=O)Nc4ccc(N(C)C)cc4)cc3)ccc12 was read as ROMK mod inactive, Calpain2 inh inactive, L major viab inactive, Cl transport mod inactive and WT yeast gro inh inactive.
`Cc1ccc(Nc2nnc(SCc3cc(=O)n4cc(C)ccc4n3)s2)cc1` gave Calpain2 inh inactive, L major viab 68, Cl transport mod inactive and WT yeast gro inh inactive.
CCNc1nc(NCC)n2c(SC(C(=O)Nc3cc(C)ccc3OC)c3ccccc3)nnc2n1 (stereo not given) was read as ROMK mod inactive, Calpain2 inh inactive, L major viab 89, Cl transport mod inactive and WT yeast gro inh inactive.
Screening Cc1c(N=c2scc(-c3ccccc3)n2C)c(=O)n(-c2ccccc2)n1C returned ROMK mod inactive, Calpain2 inh inactive, L major viab inactive, Cl transport mod inactive and WT yeast gro inh inactive.
For CN(Cc1ccccc1)c1nc(CN2CCOCC2)nc2scc(-c3ccccc3)c12 the results were ROMK mod inactive, Calpain2 inh inactive, L major viab inactive, Cl transport mod inactive and WT yeast gro inh 69.
For CC(=O)/C(N=Nc1cccc(C(F)(F)F)c1)=C(\C)O the results were ROMK mod inactive, Calpain2 inh inactive, L major viab inactive, Cl transport mod inactive and WT yeast gro inh inactive.
Screening O=C(N/N=C\c1ccc(-c2ccccc2[N+](=O)[O-])o1)C1COc2ccccc2O1 (stereo not given) returned Calpain2 inh inactive, L major viab 52, Cl transport mod inactive and WT yeast gro inh inactive.
CCC1S/C(=N/N=C/c2ccco2)N(Cc2ccccc2)C1=O (stereo not given) was read as ROMK mod inactive, Calpain2 inh inactive and Cl transport mod inactive.
Screening O=C(CCl)N1N=C(c2ccco2)CC1c1cccs1 (stereo not given) returned Calpain2 inh inactive, L major viab 90, Cl transport mod inactive and WT yeast gro inh inactive.
`CC(=O)c1cc(Cl)ccc1OC(=O)c1ccco1` gave Calpain2 inh inactive, L major viab inactive, Cl transport mod inactive and WT yeast gro inh inactive.
`Cc1nc(Sc2nnnn2C)c2c3c(sc2n1)CCC3` gave ROMK mod inactive, Calpain2 inh inactive, L major viab inactive, Cl transport mod inactive and WT yeast gro inh inactive.
S=C(NC1CCCCC1)N1CCn2cccc2C1c1ccncc1 (stereo not given) was read as ROMK mod inactive, Calpain2 inh inactive, L major viab inactive, Cl transport mod inactive and WT yeast gro inh inactive.
Cc1ccc(C)c2c1sc(=NC(=O)CN1C(=O)CCC1=O)n2C was read as Calpain2 inh inactive, L major viab 90.5 and WT yeast gro inh inactive.
COC(=O)Nc1ccc2c(c1)N(C(=O)CCN1CCN3CCCC3C1)c1ccccc1S2 (stereo not given) was read as Calpain2 inh inactive, L major viab 71, Cl transport mod inactive and WT yeast gro inh inactive.
